Several values for one entry are separate records, joined by “and”; a condition that tells them apart may be missing. Equal values may be shown once. Results filed as inconclusive are left out. Activity calls are given as the source filed them. The call rests on the fitted dose curve; in most records, active means well fitted curve in the direction sought with a large enough effect; inconclusive means small, poorly fitted or top-dose-only effect, or another doubt; inactive means no such curve, though single readings can be large; an effect the other way counts as inactive or inconclusive.
Experiments:
[1] = qHTS of pediatric cancer cell lines to identify multiple opportunities for drug repurposing: Primary screen for A673 cells (AID 1347092); details: A673 Ewing sarcoma viability, CellTiter-Glo ATP luminescence, 48 h; series mostly up to 46 µM; further: nearly all actives have a fitted effect of over 45% in size; further: potency means the concentration at half of the fitted maximal effect
Outline: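 Titration-based qHTS on A673 cells: MIPE compounds spanned 11 points (0.78 nM to 46 µM final), NPC compounds 8 points (0.59 nM to 46 µM final). Viability after 48 h was measured by ATP luminescence.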

[2] = qHTS of pediatric cancer cell lines to identify multiple opportunities for drug repurposing: Primary screen for SK-N-MC cells (AID 1347093); details: SK-N-MC viability, CellTiter-Glo luminescence, 48 h; series mostly up to 46 µM; further: potency means the concentration at half of the fitted maximal effect
Outline: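 Metabolically active cells were quantified by ATP-dependent luminescence (CellTiter-Glo, 15 min at room temperature) following 48 h treatment. Cells had been plated at 500-1,000 per well and settled for 5 h beforehand.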

[3] = qHTS of pediatric cancer cell lines to identify multiple opportunities for drug repurposing: Primary screen for U-2 OS cells (AID 1347096); details: U-2 OS viability, CellTiter-Glo luminescence, 48 h; series mostly up to 46 µM; further: nearly all actives have a fitted effect of over 50% in size; further: potency means the concentration at half of the fitted maximal effect
Outline: (§1)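 Cells (500-1,000/well) rested 5 h, then received compounds for 48 h; metabolically active cells were measured by CellTiter-Glo luminescence. Final concentrations spanned up to 46 µM (MIPE, 11-point) or 0.59 nM-46 µM (NPC, 8-point) in primary screens, 11-point in follow-ups.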

[4] = qHTS of pediatric cancer cell lines to identify multiple opportunities for drug repurposing: Primary screen for Saos-2 cells (AID 1347097); details: Saos-2 viability, CellTiter-Glo ATP luminescence, 48 h; series mostly up to 46 µM; further: nearly all actives have a fitted effect of over 40% in size; further: potency means the concentration at half of the fitted maximal effect
Outline: (§2)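 Plated cells (500-1,000 per well, growth media) were allowed to settle for 5 hours, treated with compound dilutions for 48 hours, then lysed with CellTiter-Glo for 15 min at room temperature before luminescence reading.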

[5] = qHTS of pediatric cancer cell lines to identify multiple opportunities for drug repurposing: Primary screen for SK-N-SH cells (AID 1347098); details: SK-N-SH viability, CellTiter-Glo luminescence, 48 h; series mostly up to 57 µM; further: nearly all actives have a fitted effect of over 65% in size; further: potency means the concentration at half of the fitted maximal effect
Outline: as §1

[6] = qHTS of pediatric cancer cell lines to identify multiple opportunities for drug repurposing: Primary screen for LAN-5 cells (AID 1347100); details: LAN-5 neuroblastoma viability, CellTiter-Glo luminescence, 48 h; series mostly up to 46 µM; further: potency means the concentration at half of the fitted maximal effect
Outline: as §1

[7] = qHTS of pediatric cancer cell lines to identify multiple opportunities for drug repurposing: Primary screen for BT-12 cells (AID 1347101); details: BT-12 viability, CellTiter-Glo luminescence, 48 h; series mostly up to 57.3 µM; further: nearly all actives have a fitted effect of over 25% in size; further: potency means the concentration at half of the fitted maximal effect
Outline: as §1

[8] = qHTS of pediatric cancer cell lines to identify multiple opportunities for drug repurposing: Primary screen for Rh18 cells (AID 1347102); details: Rh18 rhabdomyosarcoma viability, CellTiter-Glo luminescence, 48 h; series mostly up to 46 µM; further: nearly all actives have a fitted effect of over 65% in size; further: potency means the concentration at half of the fitted maximal effect
Outline: as §1

[9] = qHTS of pediatric cancer cell lines to identify multiple opportunities for drug repurposing: Primary screen for OHS-50 cells (AID 1347103); details: OHS-50 osteosarcoma viability, CellTiter-Glo luminescence, 48 h; series mostly up to 57.3 µM; further: nearly all actives have a fitted effect of over 40% in size; further: potency means the concentration at half of the fitted maximal effect
Outline: as §1

[10] = qHTS of pediatric cancer cell lines to identify multiple opportunities for drug repurposing: Primary screen for RD cells (AID 1347104); details: RD rhabdomyosarcoma viability, CellTiter-Glo luminescence, 48 h; series mostly up to 46 µM; further: nearly all actives have a fitted effect of over 55% in size; further: potency means the concentration at half of the fitted maximal effect
Outline: as §2

[11] = qHTS of pediatric cancer cell lines to identify multiple opportunities for drug repurposing: Primary screen for MG 63 (6-TG R) cells (AID 1347105); details: MG 63 (6-TG R) viability, CellTiter-Glo, 48 h; series mostly up to 46 µM; further: nearly all actives have a fitted effect of over 50% in size; further: potency means the concentration at half of the fitted maximal effect
Outline: as §2

[12] = qHTS of pediatric cancer cell lines to identify multiple opportunities for drug repurposing: Primary screen for control Hh wild type fibroblast cells (AID 1347106); details: Hh wild-type fibroblast viability, CellTiter-Glo luminescence, 48 h; series mostly up to 46 µM;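 further: a drop in luminescence marks cytotoxicity and a rise apparent proliferation; nearly all actives have a fitted effect of over 55% in size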
Outline: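 Viability after 48 h compound treatment at 37C, 500-1,000 cells/well, read as ATP luminescence with CellTiter-Glo. Primary screens used 11-point (MIPE, 0.78 nM-46 µM) or 8-point (NPC, 0.59 nM-46 µM) final concentrations; follow-up screens used 11-point dilutions.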

[13] = qHTS of pediatric cancer cell lines to identify multiple opportunities for drug repurposing: Primary screen for Rh41 cells (AID 1347108); details: Rh41 rhabdomyosarcoma viability, CellTiter-Glo luminescence, 48 h; series mostly up to 46 µM; further: nearly all actives have a fitted effect of over 70% in size; further: potency means the concentration at half of the fitted maximal effect
Outline: as §2

[14] = qHTS of pediatric cancer cell lines to identify multiple opportunities for drug repurposing: Confirmatory screen for A673 cells (AID 1347110); details: A673 Ewing sarcoma cell viability; series mostly up to 45.9 µM;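 further: cells exposed to compound for 48 h before the viability read; nearly all actives have a fitted effect of over 65% in size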; further: potency means the concentration at half of the fitted maximal effect
Outline: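 Forty-eight-hour viability assay. Follow-up compounds ran at 11-point dilutions; positive control bortezomib at 2.3 uM final, neutral control DMSO.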

[15] = qHTS of pediatric cancer cell lines to identify multiple opportunities for drug repurposing: Primary screen for NB-EBc1 cells (AID 1347095); details: NB-EBc1 neuroblastoma viability, CellTiter-Glo luminescence, 48 h; series mostly up to 46 µM; further: potency means the concentration at half of the fitted maximal effect
Outline: as §2

[16] = qHTS of pediatric cancer cell lines to identify multiple opportunities for drug repurposing: Primary screen for NB1643 cells (AID 1347099); details: NB1643 neuroblastoma viability, CellTiter-Glo luminescence, 48 h; series mostly up to 46 µM; further: nearly all actives have a fitted effect of over 50% in size; further: potency means the concentration at half of the fitted maximal effect
Outline: as §2

[17] = qHTS of pediatric cancer cell lines to identify multiple opportunities for drug repurposing: Primary screen for Rh30 cells (AID 1347107); details: Rh30 rhabdomyosarcoma viability, CellTiter-Glo luminescence, 48 h; series mostly up to 46 µM; further: nearly all actives have a fitted effect of over 75% in size
Outline: as §1

[18] = qHTS of pediatric cancer cell lines to identify multiple opportunities for drug repurposing: Confirmatory screen for NB1643 cells (AID 1347109); details: NB1643 neuroblastoma cell viability; series mostly up to 45.9 µM; further: nearly all actives have a fitted effect of over 45% in size; further: potency means the concentration at half of the fitted maximal effect
Outline: as §1

[19] = qHTS of pediatric cancer cell lines to identify multiple opportunities for drug repurposing: Confirmatory screen for SK-N-MC cells (AID 1347111); details: SK-N-MC cell viability; series mostly up to 45.9 µM;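 further: potency means the concentration at half of the fitted maximal effect; cells exposed to compound for 48 h before the readout; nearly all actives have a fitted effect of over 70% in size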
Outline: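 Seed 500-1,000 cells/well; rest 5 h at 37 degrees C. Pin-transfer compounds, 11-point titration. Incubate 48 h. Add CellTiter-Glo, 15 min RT, read luminescence.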

[20] = qHTS of pediatric cancer cell lines to identify multiple opportunities for drug repurposing: Primary screen for BT-37 cells (AID 1347094); details: BT-37 viability, CellTiter-Glo luminescence, 48 h; series mostly up to 57.3 µM
Outline: as §2

Measured: Potency

CCC(C)(C)C(=O)O[C@H]1C[C@@H](C)C=C2C=C[C@H](C)[C@H](CC[C@@H]3C[C@@H](O)CC(=O)O3)[C@H]21
inactive: [6] | [10] | [12] | [13]
active: [1] 10.6 µM | [2] 33.2 µM | [3] 18.7 µM | [4] 2.37 µM and 2.96 µM | [5] 7.7 µM and 21.5 µM | [7] 1.38 µM and 1.93 µM | [8] 8.41 µM and 14.8 µM | [9] 6.17 µM and 10.9 µM | [11] 2.66 µM and 4.69 µM | [14] 5.22 µM

N#CC[C@H](C1CCCC1)n1cc(-c2ncnc3[nH]ccc23)cn1
active: [1] 23.5 µM | [2] 23.5 µM | [16] 14.8 µM
inactive: [15] | [3] | [4] | [5] | [7] | [12]

Nc1nccc(-c2ccc3noc(-c4ccc(Cl)cc4)c3c2)n1
active: [1] 7.43 µM | [2] 10.5 µM | [16] 16.6 µM
inactive: [15] | [3] | [4] | [6] | [8] | [10] | [11] | [17] | [13]

CN1CCN(CCCN2c3ccccc3Sc3ccc(C(F)(F)F)cc32)CC1
inactive: [3] | [8] | [17] | [13]
active: [1] 21.1 µM and 296 nM | [2] 1.05 µM | [4] 18.7 µM | [5] 12.2 µM and 7.64 µM | [16] 3.32 µM | [6] 16.6 µM | [7] 24.6 µM and 21.7 µM | [9] 27.6 µM and 19.3 µM | [10] 26.6 µM and 18.7 µM | [18] 23.3 µM | [14] 26.1 µM

Cc1cc(C=c2sc3nc4ccccc4n3c2=O)c(C)n1-c1ccccc1
inactive: [1] | [2] | [15] | [3] | [5] | [6] | [7] | [10] | [11] | [12]

COc1ccc2c3n(c(=NC(=O)c4cccnc4)nc2c1OC)CCN3
active: [1] 0.743 µM | [2] 0.372 µM | [15] 18.7 µM | [4] 1.18 µM | [5] 961 nM | [16] 4.18 µM | [6] 14.8 µM | [9] 0.968 µM | [10] 1.87 µM | [11] 2.35 µM | [13] 0.935 µM
inactive: [7] | [12] | [17]

CCCS(=O)(=O)Nc1ccc(F)c(C(=O)c2c[nH]c3ncc(-c4ccc(Cl)cc4)cc23)c1F
active: [1] 9.35 µM | [2] 10.5 µM | [5] 4820 nM | [16] 3.32 µM | [6] 20.9 µM | [9] 6.85 µM | [10] 18.7 µM | [11] 14.8 µM | [14] 16.5 µM | [19] 23.3 µM

CCOc1ccn(-c2ccc(F)cc2)c(=O)c1C(=O)Nc1ccc(Oc2ccnc(N)c2Cl)c(F)c1
active: [1] 18.7 µM | [2] 13.2 µM | [4] 16.6 µM | [6] 7.43 µM | [9] 19.3 µM | [14] 13.1 µM | [19] 9.27 µM
inactive: [3] | [10] | [17]

COc1c(Cl)cc2c([nH]c3cnccc32)c1NC(=O)c1cccnc1C
active: [1] 0.469 µM | [2] 1.32 µM
inactive: [15] | [3] | [12] | [17]

C[C@]1(c2nc3c(C(N)=O)cccc3[nH]2)CCCN1
active: [1] 14.8 µM | [2] 1.18 µM | [4] 20.9 µM | [16] 9.35 µM
inactive: [3] | [8] | [11] | [12] | [18] | [14]

Cn1cc(-c2ccc3nnc(C(F)(F)c4ccc5ncccc5c4)n3n2)cn1
inactive: [1] | [2] | [3] | [16] | [10] | [12]

CCOc1ccc(Cc2cc([C@@H]3O[C@H](CO)[C@@H](O)[C@H](O)[C@@H]3O)ccc2Cl)cc1
active: [1] 23.5 µM | [2] 20.9 µM
inactive: [3] | [16] | [8] | [11] | [12] | [17] | [13]

Cc1[nH]c(=O)c(C#N)cc1-c1ccncc1
not listed: [2] | [14] | [16] | [18] | [19]
inactive: all other assays above

OC(CN1CCC(Cc2ccc(F)cc2)CC1)c1ccc(Cl)cc1 (stereo not given)
active: [14] 3.69 µM
not listed: [2] | [5] | [15] | [16] | [18] | [19]
inactive: all other assays above

CS(=O)(=O)c1ccc(C(=O)Nc2ccc(Cl)c(-c3ccccn3)c2)c(Cl)c1
active: [2] 2.64 µM
inactive: [20] | [15] | [3] | [5] | [6] | [8] | [9] | [10] | [12] | [14]

— PubChem BioAssay (NCATS)
